Laboratory results from the supplement of paper PMC13380429.

System: Vero E6 infected with SARS-CoV-2
Experiment: inhibition of SARS-CoV-2 cytopathic effect; higher = more antiviral protection, active = above 15
Conditions: 48 h

Measured: inhibition of SARS-CoV-2 cytopathic effect

CCCNC(C)C(=O)Nc1ccccc1C (stereo not given) [prilocaine]
inactive: 1 nM 3.07% | 8.33 nM -1.58% | 100 nM -0.81% | 833.33 nM 2.12% | 10000 nM 2%

Cc1ncc(OC[C@@]2(c3cccc(F)c3)C[C@H]2C(=O)Nc2ccc(F)cn2)c(C)n1 [lemborexant]
inactive: 1 nM -1.6% | 8.33 nM -1.02% | 100 nM -1.75% | 833.33 nM -4.61% | 10000 nM -1.06%

C[C@]1(COc2ccc(N3CCC(Oc4ccc(OC(F)(F)F)cc4)CC3)cc2)Cn2cc([N+](=O)[O-])nc2O1 [delamanid]
inactive: 1 nM -0.82% | 8.33 nM 0.01% | 100 nM -1.12% | 833.33 nM 2.83% | 10000 nM 1.84%
